The values below come from PubChem BioAssay (NCATS).

“And” between values parts separate entries of the source, which are not always exact repeats. Equal values may be shown once. Results filed as inconclusive are left out. The source made the active and inactive calls. Unless noted, calls follow the shape of the dose curve; as a rule, active = well fitted curve in the direction sought with a large enough effect; inconclusive = small, poorly fitted or top-dose-only effect, or another doubt; inactive = no such curve, though single readings can be large; an effect the other way counts as inactive or inconclusive.

Assay [1] in a line: qHTS assay for small molecule agonists of the antioxidant response element (ARE) signaling pathway measured by Nrf2-dependant transcriptional activity (AID 720636; active = well fitted curve in the direction sought with a large enough effect in the repeat runs; an effect the other way counts as inactive or inconclusive; also: % of control where 0% means no effect). In outline:
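ARE-luc HepG2 cells carrying an Nrf2-responsive luciferase reporter were plated in medium with 1% dialyzed FBS, left 6 hr at 37 C to attach, then exposed to compound for 16 hr. Luciferase luminescence was read after ONE-Glo addition.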
Background: Quantitative high-throughput screening tests each substance at several concentrations.

Assay [2] is described as follows: qHTS assay for small molecule antagonists of the retinoid-related orphan receptor gamma (ROR-gamma) signaling pathway - cell viability counter screen (AID 720652; active = well fitted curve in the direction sought with a large enough effect in the repeat runs; an effect the other way counts as inactive or inconclusive;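 also: CHO reporter cells with doxycycline-induced ROR-gamma expression; compound exposure lasted 16 hr before ATP read; % is scaled to controls: 0 for no effect and ±100 for the full control effect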). Summed up:
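Cytotoxicity counter screen: intracellular ATP (CellTiter-Glo luminescence) measured in the doxycycline-induced CHO RORE-luciferase reporter line after 16 hr compound exposure at 37 C, 5% CO2.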

Assay [3] can be described thus: qHTS assay for small molecule agonists of the antioxidant response element (ARE) signaling pathway measured by Nrf2-dependant transcriptional activity - cell viability counter screen (AID 720653; active = well fitted curve in the direction sought with a large enough effect in the repeat runs; an effect the other way counts as inactive or inconclusive; also: % is scaled to controls: 0 for no effect and ±100 for the full control effect). To be noted: ARE-bla HepG2 viability, CellTiter-Glo ATP luminescence, 16 h; max response: stronger effect = lower value. In outline:
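Cytotoxicity counter screen: intracellular ATP quantified by CellTiter-Glo luminescence in the same ARE-bla HepG2 plates, after 16 h compound exposure and a 2 h beta-lactamase substrate step.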

The nature of assay [4]: qHTS Assay for Identifying Gametocytocidal Compounds (AID 743244). Also: potency is read from the fitted curve at half-maximal effect.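 As to max response: % is scaled to controls: 0 for no effect and ±100 for the full control effect; actives lower the fluorescent signal which means gametocytes are killed.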 The note with it: P. falciparum 3D7 stage III-V gametocytes, alamarBlue, 72 h; max response: stronger effect = lower value. Summed up:
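P. falciparum 3D7 stage III–V gametocytes (20,000 cells/well) were exposed to compounds for 72 h at 37 °C, 5% CO2. AlamarBlue was then added for 24 h; decreased resorufin fluorescence (Ex 525/Em 598 nm) indicated loss of viability.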

Assay [5] can be described thus: qHTS assay for cell viability of HEK293 cells (AID 743288). Also: % is scaled to controls: 0 for no effect and ±100 for the full control effect; nearly all actives have a fitted effect of over 50% in size. To be noted: ATP luminescence (CellTiter-Glo), 18 h; max response: stronger effect = lower value. In outline: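 HEK293, 18 h, 37 C, ATP luminescence. Cells at 2,000/well were allowed at least 5 h to settle before dosing; CellTiter-Glo developed 30 min at RT.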
The nature of assay [6]: qHTS assay for cell viability of the p53RE-bla HCT-116 cell line (AID 743292). Also: % is scaled to controls: 0 for no effect and ±100 for the full control effect; nearly all actives have a fitted effect of over 55% in size. Summed up:
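CellSensor p53RE-bla HCT-116 cells, 4,000/well, preincubated 5 h at 37 C, then exposed to compounds in DMSO for 16 h at 37 C. Viability read as CellTiter-Glo luminescence (intracellular ATP) after 30 min at room temperature.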

Assay [7] in a line: qHTS profiling of the MIPE4 collection as inhibitors of Plasmodium falciparum (3D7) proliferation (AID 743344; call rule not given here;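 also: scaled between DMSO vehicle wells and 0.29 µM artemisinin as full inhibition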). To be noted: P. falciparum 3D7 in erythrocytes, SYBR Green DNA fluorescence, 72 h; at 28.5 µM (top of the series). In outline: (§1)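 Parasite DNA was quantified by SYBR Green I fluorescence (ex 485, em 535 nm) after overnight lysis in saponin/Triton buffer at room temperature. Cultures at 0.3% parasitemia and 2.5% hematocrit were first exposed to compound for 72 h at 37 C; signals were normalised to artemisinin (0.29 uM) and vehicle wells.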

Assay [8] can be described thus: qHTS profiling of the MIPE4 collection as inhibitors of Plasmodium falciparum (DD2) proliferation (AID 743345; call rule not given here). The note with it: P. falciparum Dd2 in erythrocytes, SYBR Green DNA, 72 h; at 28.5 µM (top of the series) unless noted. In outline:
as §1

The nature of assay [9]: qHTS profiling of the MIPE4 collection as inhibitors of Plasmodium falciparum (DD2) proliferation (Rep 2) (AID 743346; call rule not given here). To be noted: P. falciparum Dd2 in erythrocytes, SYBR Green DNA, 72 h; at 28.5 µM (top of the series). In outline: as §1
Assay [10] in a line: qHTS profiling of the MIPE4 collection as inhibitors of Plasmodium falciparum (HB3) proliferation (AID 743347; call rule not given here;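 also: plate controls were DMSO vehicle wells for no effect and artemisinin wells for full effect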). The note with it: P. falciparum HB3 in erythrocytes, SYBR Green DNA, 72 h; at 28.5 µM (top of the series). In outline: as §1
A short description of assay [11]: qHTS for Activators of Parkin Expression: LOPAC Validation Assay (FLuc Reporter) (AID 720573;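 also: 0% = DMSO and 100% = positive control compounds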). Summed up:
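Readout is FLuc luminescence from neuronal reporter cells (Parkin promoter, FLuc plus NLuc) after 24 h compound exposure in dose response. Values normalized to neutral DMSO and positive-control compounds.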

Assay [12] deals with T1, Hexokinase-4 (Homo sapiens) + Glucokinase regulatory protein (Homo sapiens) (UniProt P35557+Q14397). The experiment in a line: qHTS assay for inhibitors of recombinant human GCK-GKRP interaction: Diaphorase-coupled assay (AID 743205). In outline:
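Signal derives from resorufin generated by diaphorase, linked to GCK turnover of glucose (5 mM) and ATP (0.4 mM). Enzyme complex was added after a 20-minute compound preincubation and monitored for 30 minutes.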

Assay [13] has as its target T1, Hexokinase-4 (Homo sapiens) + Glucokinase regulatory protein (Homo sapiens). The experiment in a line: qHTS assay for inhibitors of recombinant human GCK-GKRP interaction: ADP-Glo assay (AID 743206).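 Also: plate controls were DMSO plus enzyme for no effect and no enzyme for full effect.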 In outline: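 Pin-transferred compounds meet a 15 nM GST-GCK/15 nM FLAG-GKRP/2 uM S6P mix (dispense concentrations). ATP is then added to 0.4 mM final with 5 mM glucose, and the reaction runs 60 min at room temperature. ADP is quantified luminescently.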

Assay [14] has the same target. The experiment in a line: qHTS assay for inhibitors of recombinant human GCK-GKRP interaction: HTRF assay (AID 743207).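 Also: 0% = DMSO with GCK present and -100% = DMSO wells lacking GCK.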 Summed up: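 Titration screening format: recombinant GST-GCK and FLAG-GKRP at 5 nM, S6P at 2 uM, labelled anti-tag antibodies, 60 min at RT, dual-wavelength HTRF readout.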

T1 sequence (P35557 whole entry, looked up): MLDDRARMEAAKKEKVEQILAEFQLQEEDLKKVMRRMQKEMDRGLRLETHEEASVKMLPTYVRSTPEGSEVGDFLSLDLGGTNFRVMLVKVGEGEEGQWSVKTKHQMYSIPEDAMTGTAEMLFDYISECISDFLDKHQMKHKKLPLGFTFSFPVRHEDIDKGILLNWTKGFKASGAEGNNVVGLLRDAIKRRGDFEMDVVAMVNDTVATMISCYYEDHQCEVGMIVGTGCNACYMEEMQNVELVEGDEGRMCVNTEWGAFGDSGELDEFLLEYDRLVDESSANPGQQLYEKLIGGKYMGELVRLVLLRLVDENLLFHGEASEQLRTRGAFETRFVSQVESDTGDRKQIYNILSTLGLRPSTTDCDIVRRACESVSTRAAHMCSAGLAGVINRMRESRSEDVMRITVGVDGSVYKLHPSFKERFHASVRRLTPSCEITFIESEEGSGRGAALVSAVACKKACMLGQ
T1 sequence (Q14397 whole entry, looked up): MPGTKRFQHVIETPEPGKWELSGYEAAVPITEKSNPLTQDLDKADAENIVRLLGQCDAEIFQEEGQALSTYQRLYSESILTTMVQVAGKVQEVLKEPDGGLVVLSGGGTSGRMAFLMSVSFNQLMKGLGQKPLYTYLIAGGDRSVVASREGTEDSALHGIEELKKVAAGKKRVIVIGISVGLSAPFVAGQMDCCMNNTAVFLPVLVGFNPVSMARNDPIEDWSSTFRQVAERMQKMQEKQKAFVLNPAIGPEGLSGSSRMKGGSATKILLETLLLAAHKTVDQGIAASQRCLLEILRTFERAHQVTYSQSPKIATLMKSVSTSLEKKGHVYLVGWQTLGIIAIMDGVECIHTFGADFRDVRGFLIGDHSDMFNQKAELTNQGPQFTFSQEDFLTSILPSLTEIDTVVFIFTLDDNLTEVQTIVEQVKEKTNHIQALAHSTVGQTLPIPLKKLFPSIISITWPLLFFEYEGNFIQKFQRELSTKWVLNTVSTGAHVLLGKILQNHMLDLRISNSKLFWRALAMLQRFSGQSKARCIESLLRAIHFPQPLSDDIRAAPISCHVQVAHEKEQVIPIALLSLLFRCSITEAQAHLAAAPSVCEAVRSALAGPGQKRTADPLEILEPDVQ

`CN(C)[C@@H]1C(=O)C(C(N)=O)=C(O)[C@@]2(O)C(=O)C3=C(O)c4c(O)cccc4[C@@](C)(O)[C@H]3[C@H](O)[C@@H]12`: the Potency entry in assay [1], in assay [2] and in assay [6] was “inactive” in each case. Moreover, the max response in assay [3] was -0.377% (inactive) and -4.28% (inactive) and 10.9% (inactive); in assay [4], -4.72% (inactive) and -5.37% (inactive); in [5], -3.99% (inactive) and -10.9% (inactive) and -2.39% (inactive). This molecule showed a parasite growth, % of DMSO control in [7] of 29.4%. The molecule further had a parasite growth remaining, % of DMSO control (lower = more inhibition) in assay [8] of 45.1%. Also, the parasite growth, % of control (lower = inhibition) in [9] came to 32%. Also, the growth, % of control in assay [10] was 19.3%.

Take `CC[N+]1(CCOC(=O)C(O)(c2ccccc2)c2ccccc2)CCCCC1`: in [4], the max response was 2.2% (inactive).

On to `c1ccc(CCCN2CCN(CCOC(c3ccccc3)c3ccccc3)CC2)cc1`, for which the result in [11], in assay [12], in assay [13] and in assay [14] was inactive. The parasite growth, % of DMSO control in assay [7] is 9.93%. The parasite growth remaining, % of DMSO control (lower = more inhibition) in assay [8] amounted to 25.6%. Further, the parasite growth, % of control (lower = inhibition) in assay [9] stood at 18.7%. Further, in assay [10], the growth, % of control was 19.2%.

Turning to `NC(CP(=O)(O)O)C(=O)O` (stereo not given), the molecule was classed as inactive in assay [11], in assay [12], in assay [13] and in [14]. Also, the max response in [4] is 4% (inactive).

Take `CCCCc1ccc(C(=O)O)nc1`: the molecule was called inactive in assay [11], in assay [12], in [13] and in assay [14]. For the same molecule, the max response in assay [4] was 4.22% (inactive) and 15% (inactive).

As to `Cc1nccc2c1[nH]c1ccccc12`, the molecule was called inactive in assay [11], in [12], in assay [13] and in [14]. Further, the max response in assay [4] was 22.2% (inactive).

Consider `C[C@@H]1O[C@H](C[N+](C)(C)C)C[C@H]1O`, for which the result in [11], in [12], in assay [13] and in assay [14] was inactive. For the same molecule, in assay [4], the max response is 7.91% (inactive).

As for `NC1CC1c1ccccc1` (stereo not given), the result in assay [11], in assay [12], in assay [13] and in assay [14] was inactive. In addition, in assay [4], the max response is 14.3% (inactive). The same molecule displayed a parasite growth, % of DMSO control in assay [7] of 95.6%. In assay [8], this molecule showed a parasite growth remaining, % of DMSO control (lower = more inhibition) of 17.6%. Moreover, the parasite growth, % of control (lower = inhibition) in [9] worked out at 105%. This molecule also came in with a growth, % of control in assay [10] of 109%.

Turning to `COCCn1c2c([n+](Cc3cnccn3)c1C)C(=O)c1ccccc1C2=O`, the Potency in assay [4] is 372 nM (active).

Take `CCCCCCCCc1ccc(O)cc1`: the max response in [3] is -0.124% (inactive) and 0.446% (inactive); in [4] it was -6.88% (inactive); in assay [5], -15.8% (inactive) and -26% (inactive). For the same molecule, the Potency result in [6] is “inactive”.

As for `CC[C@@]1(O)C(=O)OCc2c1cc1n(c2=O)Cc2cc3ccccc3nc2-1`, the molecule was called inactive in assay [11], in assay [12], in assay [13] and in assay [14]. Also, in assay [4], the max response is -1.6% (inactive). Besides, the parasite growth, % of DMSO control in [7] amounted to 15.1%. The molecule further registered a parasite growth remaining, % of DMSO control (lower = more inhibition) in assay [8] of 12.9%. The parasite growth, % of control (lower = inhibition) in [9] stood at 19.3%. In assay [10], this molecule gave a growth, % of control of 5.89%.

As for `O=C(N[C@H]1CN2CCC1CC2)c1ccc(Cl)cc1`, the result in [11], in [12], in assay [13] and in assay [14] was inactive. The same molecule had a parasite growth, % of DMSO control in [7] of 89.4%. The parasite growth remaining, % of DMSO control (lower = more inhibition) in assay [8] came out at 82.1%. Further, in assay [9], the parasite growth, % of control (lower = inhibition) came out at 31.9%. This molecule also registered a growth, % of control in [10] of 71.8%.
